CYP2C19 inhib = blocks human cytochrome P450 2C19. P33261. CYP2C19 Supersomes, luciferin-H EGE luminescence, 30 min. inhibition, % at 5 µM. 21% of 96,000 active;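 active = CYP2C19 inhibition above a set limit at 5 µM in the primary screen, cut at about 50% in these data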
hDAT+cocaine = human DAT dopamine uptake with cocaine, either direction; 1.3% of 110,000 active; AID 449768; LLC-PK1 hDAT cells, [14C]-dopamine uptake with cocaine IC80; actives deviate in either direction; B-score at 10 µM;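 active = Z score or B-score, a plate-position-corrected score, falls beyond the plate's 99.7% confidence bounds, in either direction; inactive = both scores lie inside the 99.7% bounds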
CYP2C19 act = increases human CYP2C19 enzyme activity; P33261; recombinant CYP2C19, luciferin-H EGE luminescence; active compounds read high; 0 = fully inhibited enzyme, 1 = untreated enzyme; AID 1025; 96,000 tested, under 10 active; activation factor at 5 µM;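 active = activation factor of at least 2 at 5 µM in the primary screen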
D1 mod = allosterically modulates the human D1 dopamine receptor | P21728 | HEK293 D1, CRE-luciferase, dopamine EC30 potentiation; actives deviate in either direction | B-score at 10 µM | 5.9% of 58,000 active;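 active = luminescence count or its row- and column-corrected plate score outside the 99.7% band of the plate's sample wells, on either side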
Target sequence (P21728 whole entry, looked up): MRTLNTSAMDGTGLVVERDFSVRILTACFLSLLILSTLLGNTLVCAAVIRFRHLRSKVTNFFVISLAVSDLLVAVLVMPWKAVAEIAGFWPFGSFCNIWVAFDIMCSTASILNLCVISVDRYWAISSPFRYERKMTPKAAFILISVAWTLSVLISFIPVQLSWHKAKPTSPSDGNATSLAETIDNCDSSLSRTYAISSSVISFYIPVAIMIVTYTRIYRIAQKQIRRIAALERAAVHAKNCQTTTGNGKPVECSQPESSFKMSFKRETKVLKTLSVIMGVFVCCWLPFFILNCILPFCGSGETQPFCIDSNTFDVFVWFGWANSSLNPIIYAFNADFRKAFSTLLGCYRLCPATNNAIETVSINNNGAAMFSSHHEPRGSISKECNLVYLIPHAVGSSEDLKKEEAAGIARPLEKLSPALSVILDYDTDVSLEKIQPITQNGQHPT
CYP2C9 activ = CYP2C9 (human) activation | recombinant CYP2C9, luciferin-H conversion, luminescence; active compounds read high; factor 1 = untreated enzyme, 0 = blocked | activation factor at 5 µM | 1.4% of 96,000 active | AID 1024;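 active = activation factor of 2 or more for CYP2C9 at a 5 µM dose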
CYP2C9 inh = inhibitors of human CYP2C9; CYP2C9 Supersomes, luciferin-H conversion, luminescence; inhibition, % at 5 µM; 20% of 96,000 active; AID 777;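 active = blocking of liver enzyme CYP2C9 beyond about 50% at 5 µM, limit read from the data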
Of the large screens only hits and unclear results are named; the others gave an inactive call. Hits are enriched below; roughly 28% of the tested compounds scored in any of these assays.

Cc1ccc(Nc2nnc(SCC(=O)NCc3ccco3)s2)cc1	CYP2C9 inh 57.7
COc1ccc(S(=O)(=O)NCCc2c(C)nn(C)c2Oc2ccccc2)cc1	CYP2C19 inhib 87 (no result: D1 mod)
COc1ccc(C2(C(=O)NCC3CCCO3)CCOCC2)cc1 (configuration not stated)	none
Clc1cccc(CSc2nnc(-c3c[nH]c4ccccc34)o2)c1	none (no result: D1 mod)
CCn1c2ccccc2c2cc(NC(=O)C(C)Oc3ccc(OC)cc3)ccc21 (configuration not stated)	CYP2C19 inhib 69.1 (no result: D1 mod)
O=C(Nc1ccc(Br)cc1)c1ccc(N2C(=O)C3CC=C(Cl)CC3C2=O)cc1 (configuration not stated)	CYP2C9 inh 74 (no result: D1 mod)
CC(NC(=O)C1CCN(c2nnc(-n3cccc3)s2)CC1)C12CC3CC(CC(C3)C1)C2 (configuration not stated)	none
c1ccc(CCc2nn3c(Cc4ccccc4)nnc3s2)cc1	CYP2C19 inhib 80.4, CYP2C9 inh 72.8
O=C(NCC1CCCO1)c1cc(-c2ccccc2)on1 (configuration not stated)	CYP2C9 activ 2.6
O=C(NCc1ccco1)C1CC(=O)N(c2ccc(O)cc2)C1 (configuration not stated)	CYP2C9 activ 2.5
N=C1/C(=C\c2ccc(OCc3ccccc3)cc2)C(=O)N=C2SC(N3CCCC3)=NN12	none (no result: CYP2C19 inhib, CYP2C19 act, D1 mod, CYP2C9 activ, CYP2C9 inh)
O=C(O)CCc1nn2c3ccccc3nc2n(CCN2CCCCC2)c1=O	none (no result: CYP2C19 inhib, CYP2C19 act, CYP2C9 activ, CYP2C9 inh)
CN1C(C(=O)NCc2cccc(C(F)(F)F)c2)CC2Cn3c(nc4cc(Cl)c(Cl)cc43)C21 (configuration not stated)	none (no result: CYP2C19 inhib, CYP2C19 act, D1 mod, CYP2C9 activ, CYP2C9 inh)
O=C(O)CCCCCNC(=O)c1ccccc1Br	none (no result: D1 mod)
COc1ccccc1CNS(=O)(=O)c1cc(C)ccc1OC	CYP2C19 inhib 90
Cc1cc(C)c(C(=O)OCCNC(=O)c2cccnc2)cc1C	CYP2C19 inhib 73.8, CYP2C9 inh 70.7
CCOC(=O)c1ccc(-n2c(N)c(C(=O)NCC3CCCO3)sc2=S)cc1 (configuration not stated)	CYP2C9 inh 82.7 (no result: D1 mod)
O=C(OCC(=O)N1CCCCC1)c1cc2ccccc2cc1O	CYP2C19 inhib 75.9 (no result: D1 mod)
COc1ccccc1CCNC(=O)c1cnn2c(C(F)F)cc(C)nc12	CYP2C19 inhib 77 (no result: D1 mod)
O=C(CS(=O)(=O)Cc1ccccc1)Nc1nc2c(s1)CCCC2	CYP2C19 inhib 56
CC1CCc2c(C(=O)NCC3CCCO3)csc2C1 (configuration not stated)	none
Nc1nc(Cn2nnc(-c3ccccc3F)n2)nc(N2CCOCC2)n1	none
COc1ccc(N2C(=O)c3ccccc3NC23C(=O)N(C)c2ccccc23)cc1 (configuration not stated)	none (no result: D1 mod)
COc1ccc(C(=O)NCCCn2ccnc2)cc1	CYP2C19 inhib 89
Oc1ccc(/C=N/Nc2cccc3cccnc23)c(O)c1	CYP2C9 activ 3 (no result: D1 mod)
CCOC(=O)c1c(C)[nH]c(C)c1C(=O)CSc1nnc(-c2ccco2)n1Cc1ccccc1	CYP2C19 inhib 99, CYP2C9 inh 98
CCN(CC)C(=O)c1cc(-c2ccc(Br)cc2)on1	none
Cc1ccc(S(=O)(=O)Nc2nc3ccccc3nc2NCc2ccco2)cc1C	CYP2C9 inh 100 (no result: hDAT+cocaine)
N#Cc1ccc(CN2CCN(C(=O)c3ccccc3)CC2)c(Cl)c1	CYP2C19 inhib 74
O=C(O)Cc1coc(-c2ccc(F)cc2)n1	hDAT+cocaine -8.5
CC(C)(C)NC(=O)C(c1ccccn1)N(C(=O)c1ccc2c(c1)OCCO2)C1CCCC1 (configuration not stated)	none
CC(=O)Nc1nc(C)c(-c2csc(Nc3cccc([N+](=O)[O-])c3)n2)s1	CYP2C19 inhib 83, CYP2C9 inh 89 (no result: D1 mod)
O=C(CN(C(=O)Cn1nnc(-c2cccs2)n1)c1ccc2c(c1)OCCO2)NCC1CCCO1 (configuration not stated)	CYP2C9 inh 88 (no result: D1 mod)
COc1ccc(NC(=O)CNS(=O)(=O)c2ccc3nc(C)sc3c2)c(OC)c1	CYP2C9 inh 51.2
COc1ccccc1CNC(=O)Cn1cccc1	none (no result: D1 mod)
O=S(=O)(c1ccc(N2CCCC2)cc1)C(F)(F)F	none (no result: D1 mod)
COc1cc(CNCCc2ccc(F)cc2)ccc1OCc1ccc(Cl)nc1	none (no result: D1 mod)
O=C(Nc1ccccc1C(=O)N1CCCC1)c1ccccc1	none (no result: CYP2C19 inhib, CYP2C19 act, D1 mod, CYP2C9 activ, CYP2C9 inh)
CN1c2ccccc2C(O)=C(C(=S)Nc2ccc(F)c(Cl)c2)S1(=O)=O	CYP2C9 inh 96 (no result: D1 mod)
CS(=O)(=O)N(CC(=O)Nc1ccc2c(c1)OCCO2)Cc1ccccc1	none
CCOC(=O)CSc1nc2ccc(C)cc2cc1C#N	none (no result: D1 mod)
c1ccc(C2=Nn3c(nnc3-c3ccccn3)SC2)cc1	none (no result: D1 mod)
C=CCNC(=O)c1sc(=S)n(-c2ccc(C(=O)OCC)cc2)c1N	CYP2C9 inh 56.2 (no result: D1 mod)
CCc1nnc(NC(=O)CSc2nccn2-c2cccc(C)c2C)s1	CYP2C9 inh 53
Cc1cccc(NC(=O)CS(=O)(=O)c2cn(C)c3ccccc23)c1C	none
COc1cc(OC)nc(NC(=O)CSc2nnc(-c3ccccc3)n2C2CCCCC2)n1	none (no result: CYP2C19 inhib, CYP2C19 act, CYP2C9 activ, CYP2C9 inh)
CC(NC(=O)NCCCn1ccnc1)(C(F)(F)F)C(F)(F)F	CYP2C19 inhib 91, CYP2C9 inh 68
COc1ccc(/C=C2\CCc3ccccc3C2=O)cc1Cn1nc(C)cc1C	CYP2C19 inhib 90, hDAT+cocaine 4.9, CYP2C9 inh 53 (no result: D1 mod)
Cc1ccc(/C=N/NC(=O)CC2N=C(Cc3ccccc3)NNC2=O)cc1 (configuration not stated)	none (no result: CYP2C19 inhib, CYP2C19 act, D1 mod, CYP2C9 activ, CYP2C9 inh)
CS(=O)(=O)c1nc(-c2ccccc2)cc(-c2ccccc2)c1C#N	none (no result: D1 mod)
Cc1csc(NC(=O)CN(C)S(=O)(=O)c2cccc3cccnc23)n1	CYP2C19 inhib 91, CYP2C9 inh 84
O=C1CC(c2ccco2)Cc2nc(N3CCN(Cc4ccc5c(c4)OCO5)CC3)ncc21 (configuration not stated)	none
CCOc1cc(S(=O)(=O)N2CCN(Cc3ccccc3)CC2)ccc1Br	CYP2C19 inhib 96.9
O=C(CN1CCC(n2nnc3cc(F)ccc32)CC1)NCc1ccco1	none
Cc1c(C)n(CC(O)CN2CCCCC2)c2ccccc12 (configuration not stated)	none (no result: D1 mod)
O=C(Cc1cccs1)Nc1ccc(NC(=O)c2ccco2)cc1	CYP2C9 inh 72
Cn1cc(S(=O)(=O)N2CCc3ccccc3C2)c(=O)n(C)c1=O	none
CCc1ccccc1N(CC(=O)O)S(C)(=O)=O	none
CSc1ccc(Cl)c(C(=O)OCC(=O)NCC(C)C)c1	CYP2C19 inhib 66.2 (no result: D1 mod)
CCOc1ccc(N(CC(=O)N2CCCC2)S(=O)(=O)c2c(C)noc2C)cc1	none
N#Cc1cnc(SCC(=O)c2ccccc2)nc1N	none
